The structures appear in SMILES notation. Out of some 39,000 compounds screened, about 3,300 (8.5%) were called active. The full list was thinned out, with actives kept by preference.

The test system of this test is HepG2. In words: cytotoxicity call (relative viability < 0.9). The settings on record: 10 µM.
Take `C[C@@H]1CCCCO[C@@H](CN(C)C(=O)NC2CCCCC2)[C@@H](C)CN([C@H](C)CO)C(=O)c2cc(NC(=O)Cc3ccccc3)ccc2O1`: the cytotoxicity call is “inactive”.

`CC(C)NC(=O)N(C)C[C@@H]1OCc2cn(nn2)CCCC(=O)N([C@@H](C)CO)C[C@H]1C`: the cytotoxicity call was “inactive”.

Turning to `Cc1ccc(S(=O)(=O)N2C[C@@H](O)COC[C@H]3O[C@H](CC(=O)N[C@@H]4CCN(Cc5ccccc5)C4)CC[C@@H]32)cc1`, the cytotoxicity call is “inactive”.

With `COC(=O)CCCCCCC(=O)N/N=C/[C@H](O)[C@@H](O)[C@H](O[C@@H]1O[C@H](CO)[C@H](O)[C@H](O)[C@H]1O)[C@H](O)CO`, the cytotoxicity call was “inactive”.

On to `O=C(C[C@H]1CC[C@H](NC(=O)CN2CCOCC2)[C@@H](CO)O1)NCCc1ccncc1`, for which the cytotoxicity call was “inactive”.

Turning to `CCC(=O)Nc1ccc2ccccc2c1`, the cytotoxicity call is “inactive”.

On to `CCc1nc2ccc(C(=O)NCc3ccc(OC)cc3)cn2c1N(CC)Cc1cccc(Br)c1`, for which the cytotoxicity call is “inactive”.

Turning to `C[C@@H]1CCCCO[C@H](CN(C)Cc2ccccc2)[C@H](C)CN([C@H](C)CO)C(=O)c2cc(NC(=O)c3ccccc3)ccc2O1`, the cytotoxicity call was “inactive”.

On to `CC(C)C[C@H](NC(=O)[C@@H](COC(C)(C)C)NC(=O)[C@H](Cc1ccc(O)cc1)NC(=O)[C@H](CO)NC(=O)[C@H](Cc1c[nH]c2ccccc12)NC(=O)[C@H](Cc1cnc[nH]1)NC(=O)[C@@H]1CCC(=O)N1)C(=O)N[C@@H](CCCNC(=N)N)C(=O)N1CCC[C@H]1C(=O)NNC(N)=O`, for which the cytotoxicity call is “inactive”.

With `C[C@H](CO)N1C[C@H](C)[C@H](CN(C)S(=O)(=O)c2ccc(F)cc2)Oc2c(NC(=O)Nc3cccc4ccccc34)cccc2C1=O`, the cytotoxicity call is “inactive”.

Take `C[C@@H]1CCCCO[C@H](CN(C)S(=O)(=O)c2ccccc2)[C@@H](C)CN([C@H](C)CO)C(=O)c2cc(NS(=O)(=O)c3cn(C)cn3)ccc2O1`: the cytotoxicity call was “inactive”.

On to `C[C@H](CO)N1C[C@H](C)[C@@H](CN(C)C(=O)Nc2cccc3ccccc23)Oc2ccc(NS(=O)(=O)c3cccs3)cc2C1=O`, for which the cytotoxicity call is “inactive”.

On to `CCS(=O)(=O)Nc1ccc2c(c1)C(=O)N(C)C[C@H](OC)[C@H](C)CN(CCC(F)(F)F)[C@@H](C)CO2`, for which the cytotoxicity call was “inactive”.

Regarding `CC12CCC(O)CC1=CCC1C2CCC2(C)C(c3cccnc3)=CCC12` (stereo unspecified), the cytotoxicity call was “inactive”.

Regarding `C[C@H](CO)N1C[C@H](C)[C@@H](CN(C)Cc2ccc(-c3ccccc3)cc2)Oc2c(NC(=O)C3CCOCC3)cccc2C1=O`, the cytotoxicity call is “inactive”.

As for `CC(=O)N(C)C[C@@H]1Oc2cc(C#CCN(C)C)ccc2S(=O)(=O)N([C@H](C)CO)C[C@H]1C`, the cytotoxicity call was “inactive”.

Regarding `C[C@@H]1CN([C@H](C)CO)C(=O)c2cc(C#Cc3ccccc3F)cnc2O[C@H]1CN(C)C(=O)Cc1ccncc1`, the cytotoxicity call is “inactive”.

For the compound `Cc1ccc(S(=O)(=O)Nc2ccc3c(c2)CC(=O)N([C@@H](C)CO)C[C@H](C)[C@@H](CN(C)Cc2ccc(C(F)(F)F)cc2)O3)cc1`, the cytotoxicity call was “active”.

For the compound `COCCOC(=O)N1C(=O)[C@@]2(c3cc(C#CC4=CCCCC4)ccc31)[C@H](c1ccc(OCCO)cc1)N1[C@H](c3ccccc3)[C@H](c3ccccc3)OC(=O)[C@H]1[C@@H]2C(=O)N1CCN(c2ncccn2)CC1`, the cytotoxicity call is “inactive”.

`Cc1ccc(F)c(S(=O)(=O)N2[C@@H]3CC[C@@H](C3)[C@H]2c2nc3cccc(OCc4ccc(F)cc4)c3[nH]2)c1`: the cytotoxicity call is “active”.

For the compound `C[C@@H]1CCCCO[C@@H](CN(C)S(=O)(=O)c2ccc(F)cc2)[C@H](C)CN([C@H](C)CO)C(=O)c2cc(NC(=O)C3CCCCC3)ccc2O1`, the cytotoxicity call was “active”.

In the case of `C[C@@H]1CN([C@@H](C)CO)C(=O)c2cc(NC(=O)Nc3ccccc3)ccc2O[C@@H]1CN(C)Cc1ccc(Cl)c(Cl)c1`, the cytotoxicity call was “active”.

For the compound `C[C@@H]1CN([C@@H](C)CO)C(=O)c2cc(NC(=O)Cc3ccccc3)ccc2O[C@@H]1CN(C)S(=O)(=O)c1cccs1`, the cytotoxicity call was “inactive”.

`Cc1noc(C)c1NC(=O)Nc1ccc2c(c1)C(=O)N([C@@H](C)CO)C[C@@H](C)[C@@H](CN(C)S(C)(=O)=O)O2`: the cytotoxicity call is “inactive”.

With `CC1(C)S[C@@H]2[C@H](NC(=O)[C@H](N)c3ccc(O)cc3)C(=O)N2[C@H]1C(=O)O`, the cytotoxicity call is “inactive”.

Take `C[C@H](CO)N1C[C@H](C)[C@@H](CN(C)Cc2ccc(Cl)c(Cl)c2)Oc2ccc(NC(=O)C3CCCCC3)cc2C1=O`: the cytotoxicity call is “inactive”.

Regarding `N#C[C@H](N)c1ccc(Cl)cc1`, the cytotoxicity call is “inactive”.

As for `CC1(C)CC(NC(=O)c2ccc(Cl)c(S(=O)(=O)N(Cc3ccccc3)c3ccccc3)c2)CC(C)(C)N1`, the cytotoxicity call is “active”.

With `C[C@@H]1CCCCO[C@H](CN(C)C(=O)NC2CCCCC2)[C@@H](C)CN([C@@H](C)CO)C(=O)c2cc(NC(=O)c3ccncc3)ccc2O1`, the cytotoxicity call is “inactive”.

Turning to `Cc1ccc(S(=O)(=O)N(C)C[C@@H]2Oc3cc(C#Cc4ccccc4)ccc3S(=O)(=O)N([C@H](C)CO)C[C@@H]2C)cc1`, the cytotoxicity call is “inactive”.

`COc1oc(C(=O)NC2CCCCC2)c(-c2ccc(Cl)cc2)c1S(=O)(=O)c1ccc(Br)cc1`: the cytotoxicity call was “inactive”.

As for `Cc1ccc(S(=O)(=O)Nc2ccc3c(c2)C(=O)N([C@@H](C)CO)C[C@H](C)[C@@H](CN(C)Cc2ccc(Cl)c(Cl)c2)OCCCC[C@@H](C)O3)cc1`, the cytotoxicity call is “active”.

Consider `O=C1CSC(=Nc2nccs2)N1`, for which the cytotoxicity call is “inactive”.

Consider `C[C@@H]1CN([C@H](C)CO)C(=O)Cc2cc(NS(C)(=O)=O)ccc2O[C@@H]1CN(C)Cc1ccc2c(c1)OCO2`, for which the cytotoxicity call is “inactive”.

Regarding `C[C@@H]1CN([C@@H](C)CO)C(=O)c2cccc(NC(=O)Nc3ccc(F)cc3)c2O[C@H]1CN(C)Cc1ccc(C(F)(F)F)cc1`, the cytotoxicity call was “inactive”.

As for `CCOC(=O)C[C@H]1CCCNC1`, the cytotoxicity call was “inactive”.

With `COc1ccc([Si](C)(C)[C@@H]2[C@@H](CCO)O[C@]3(C(=O)N(Cc4cccc(N5C(=O)COc6ccccc65)c4)c4ccccc43)[C@H]2C)cc1`, the cytotoxicity call is “active”.

Consider `C[C@@H]1CN([C@H](C)CO)C(=O)Cc2cc(NC(=O)Cc3cn(C)c4ccccc34)ccc2O[C@@H]1CN(C)CC1CCCCC1`, for which the cytotoxicity call is “inactive”.

In the case of `COc1ccc(CN(C)C[C@@H]2Oc3c(NC(=O)CCCCCC(=O)Nc4ccccc4N)cccc3C(=O)N([C@H](C)CO)C[C@H]2C)cc1`, the cytotoxicity call is “inactive”.

Take `C[C@@H]1CN([C@@H](C)CO)C(=O)c2cc(NC(=O)CCCCCC(=O)Nc3ccccc3N)ccc2O[C@H]1CN(C)Cc1ccccc1`: the cytotoxicity call is “active”.

`COc1cccc(S(=O)(=O)Nc2ccc3c(c2)[C@@H]2C[C@@H](CC(=O)NCc4cccc(F)c4)O[C@H](CO)[C@@H]2O3)c1`: the cytotoxicity call was “inactive”.

As for `Cc1ccc(O)cc1`, the cytotoxicity call is “inactive”.

As for `C[C@@H]1CN([C@H](C)CO)C(=O)c2cc(NS(C)(=O)=O)ccc2O[C@@H]1CN(C)C(=O)Nc1ccccc1`, the cytotoxicity call was “inactive”.

Take `O=C(CN1CCOCC1)N[C@@H]1CC[C@H](CCn2cc(C3CC3)nn2)O[C@@H]1CO`: the cytotoxicity call was “inactive”.

Consider `C=CCN(CC=C)S(=O)(=O)c1nnc[nH]1`, for which the cytotoxicity call was “inactive”.

In the case of `C[C@H]1CN([C@@H](C)CO)C(=O)Cc2cc(NS(=O)(=O)c3ccc(Cl)cc3)ccc2O[C@H]1CN(C)Cc1ccc(Oc2ccccc2)cc1`, the cytotoxicity call was “active”.

Regarding `C[C@@H]1CCCCO[C@@H](CN(C)S(=O)(=O)c2ccc(Cl)cc2)[C@@H](C)CN([C@H](C)CO)C(=O)c2cc(NS(=O)(=O)c3ccc(Cl)cc3)ccc2O1`, the cytotoxicity call was “inactive”.

Consider `C[C@H]1CCCCO[C@H](CN(C)C(=O)C2CCCCC2)[C@@H](C)CN([C@@H](C)CO)C(=O)c2cc(NC(=O)Nc3ccccc3)ccc2O1`, for which the cytotoxicity call is “inactive”.

For the compound `C[C@@H]1CN([C@@H](C)CO)C(=O)c2cccc(NC(=O)CCCCCC(=O)Nc3ccccc3N)c2O[C@H]1CN(C)Cc1ccc(Cl)c(Cl)c1`, the cytotoxicity call is “inactive”.

Regarding `CCCNC(=O)N1C[C@]2(CCN(CC2)S(=O)(=O)c2ccccc2)c2c(n(c3cc(ccc23)OC)C)[C@H]1CO`, the cytotoxicity call was “inactive”.

As for `COc1ccc(S(=O)(=O)N(C)C[C@@H]2OCCCC[C@@H](C)Oc3ccc(NS(=O)(=O)c4cn(C)cn4)cc3C(=O)N([C@@H](C)CO)C[C@H]2C)cc1`, the cytotoxicity call is “inactive”.

As to `CC(C)NC(=O)Nc1ccc2c(c1)C(=O)N([C@@H](C)CO)C[C@@H](C)[C@H](CN(C)Cc1ccc(C(F)(F)F)cc1)OCCCC[C@H](C)O2`, the cytotoxicity call was “inactive”.

`C[C@H]1CCCCO[C@H](CN(C)C(=O)Nc2ccc(F)cc2)[C@@H](C)CN([C@@H](C)CO)C(=O)c2cc(NS(=O)(=O)c3ccc(F)cc3)ccc2O1`: the cytotoxicity call is “active”.

Take `C[C@H](CO)N1C[C@H](C)[C@@H](CN(C)C(=O)c2ccncc2)Oc2ncc(C#CC3CCCCC3)cc2C1=O`: the cytotoxicity call was “inactive”.

For `COCC#Cc1cnc2c(c1)C(=O)N([C@@H](C)CO)C[C@H](C)[C@H](CN(C)C(=O)c1cnccn1)O2`, the cytotoxicity call was “inactive”.

Turning to `C[C@@H]1CN([C@@H](C)CO)C(=O)c2cc(NC(=O)NC3CCCCC3)ccc2O[C@@H](C)CCCCO[C@@H]1CN(C)S(=O)(=O)c1cccs1`, the cytotoxicity call was “inactive”.

`COc1ccc(S(=O)(=O)Nc2ccc3c(c2)C(=O)N([C@@H](C)CO)C[C@@H](C)[C@H](CN(C)C(=O)Nc2ccc(C(F)(F)F)cc2)OCCCC[C@H](C)O3)cc1`: the cytotoxicity call is “inactive”.

In the case of `Cc1ccc(S(=O)(=O)Nc2ccc3c(c2)C(=O)N([C@H](C)CO)C[C@H](C)[C@H](CN(C)C(=O)Nc2ccc(F)cc2)OCCCC[C@@H](C)O3)cc1`, the cytotoxicity call was “inactive”.

`C[C@H](CO)N1C[C@H](C)[C@H](CN(C)C(=O)Nc2ccc(F)cc2)Oc2ccc(NC(=O)CCCCCC(=O)Nc3ccccc3N)cc2CC1=O`: the cytotoxicity call was “inactive”.

As for `O=C(C[C@H]1C[C@@H]2c3cc(NC(=O)NC4CCCC4)ccc3O[C@@H]2[C@@H](CO)O1)NCc1ccc2c(c1)OCO2`, the cytotoxicity call was “inactive”.

Take `Cc1ccc2c(=O)c3ccccc3n(CCCN)c2c1C`: the cytotoxicity call was “active”.
